We go through six molecules from PubChem BioAssay.

Molecules are shown by their SMILES. Active and inactive are the calls of the source.

In experiment [1] the test system is Human papillomavirus type 1a protein E7 (residues 44-93). The experiment in a line: small molecules binding HPV E7 44-93 – biochemical, small-molecule microarray, residues 44-93, 635 nm fluorescence, primary screen (AID 1108).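 Further: E7 fragment applied at 1 µg/mL in TBST for 1 h at 4 C; score combines spot fluorescence with its signal to noise ratio.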 The conditions noted are these: fluorescence 635 nm, higher = more signal.
Experiment [2] in a line: hepatitis C replication reporter changes, two-sided – Huh7 cells, luciferase reporter, HCV replication inhibitor project, primary screen (AID 1109).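 Further: huh7 hepatoma cells harbouring a luciferase neomycin HCV replicon reporter; luciferase luminescence as measure of HCV replicon replication; test concentration not given here.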 The conditions noted are these: Huh7 HCV replicon luciferase reporter, 48 h; higher = more signal. For orientation: A reporter such as luciferase makes a cellular process visible.
Experiment [3] has as its target Left-right determination factor 2 (Homo sapiens) (UniProt O00292). The experiment is described as follows: small molecules binding LEFTY2 protein – biochemical, small-molecule microarray, 635 nm fluorescence scan, primary screen (AID 1110). The conditions noted are these: higher = more signal.
Experiment [4] deals with Calmodulin-1 (Homo sapiens) (UniProt P0DP23). The experiment is described as follows: small molecules binding calmodulin-1 with EGTA – biochemical, small-molecule microarray, Cy5-labelled CALM1, profiling panel (AID 1111).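 Further: labelled calmodulin applied in Tris saline Tween buffer holding calcium plus EGTA and DTT.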 The note with it: Cy5-CALM1 binding fluorescence, higher = more signal.
The target is the same in experiment [5]. The experiment in a line: small molecules binding Ca-loaded calmodulin-1 – biochemical, small-molecule microarray, Cy5-labelled CALM1, plus calcium, artefact control for SMM control-protein annotation, profiling panel (AID 1112).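 Further: score merges spot fluorescence with signal to noise from triplicate slides.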 The conditions noted are these: Cy5-CALM1 binding fluorescence, higher = more signal.
Experiment [6] in a line: probe aWnt5a binding to arrayed compounds – biochemical, biotinylated probe, 635/667 nm fluorescence, primary screen (AID 1113).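 Further: score merges 667 nm fluorescence intensity with signal-to-noise per printed feature.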 The conditions noted are these: small-molecule microarray, higher = more signal.
Experiment [7] in a line: probe aShh binding to arrayed compounds – biochemical, biotinylated probe, 635/667 nm fluorescence, primary screen (AID 1114).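 Further: probe is biotin-labelled aShh protein from a stem cell growth factor screen; measures binding of labelled protein to compounds printed on the slide; score merges feature fluorescence at 667 nm with signal-to-noise.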 The conditions noted are these: small-molecule microarray, higher = more signal.
A short description of experiment [8]: probe aNog binding to arrayed compounds – biochemical, biotinylated probe, 635/667 nm fluorescence, primary screen (AID 1115).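 Further: probe is biotinylated aNog protein used at 0.15 µg/mL for 1 h at 4 C; z-score combines 667 nm fluorescence of each spot with its signal to noise.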 The conditions noted are these: small-molecule microarray, higher = more signal.
For experiment [9], the target named is Torsin-1A-interacting protein 1 (Homo sapiens) (UniProt Q5JTV8). The experiment is described as follows: compound microarray binding of lysate hLAP1 – cell lysate, small-molecule microarray, COS7 lysate, 635/667 nm fluorescence, primary screen (AID 1116). The note with it: 635 nm fluorescence, higher = more signal.
Experiment [10] concerns the target Alpha-bungarotoxin (Bungarus multicinctus) (UniProt P60615). The experiment is described as follows: compounds binding labelled alpha-BTX control protein – biochemical, small-molecule microarray, Alexa647 label, 635/667 nm fluorescence, artefact control for SMM control protein annotation, profiling panel (AID 1117). The note with it: alpha-BTX-A647 binding fluorescence, higher = more signal.

The target in a further experiment is Albumin (Bos taurus) (UniProt P02769). The experiment is described as follows: compounds binding labelled BSA control protein – biochemical, small-molecule microarray, Alexa647 label, 635/667 nm fluorescence, artefact control for SMM control protein annotation, profiling panel (AID 1118).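 Further: score merges 667 nm emission intensity and signal-to-noise per printed compound spot.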 The note with it: BSA-A647 binding, fluorescence 635 nm, higher = more signal.

Experiment [11] in a line: probe aXIP binding to arrayed compounds – biochemical, NeuroSMM set, 635/667 nm fluorescence, primary screen (AID 1119).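 Further: probe is the protein aXip251-270 applied at 1 µg/mL to compound-printed slides; binding of probe to printed compounds measured as 667 nm fluorescence plus signal to noise.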 The conditions noted are these: small-molecule microarray, higher = more signal, called active from +8 up or from −8 down.
The nature of experiment [12]: probe aNOTCH3 binding on compound microarray – biochemical, small-molecule microarray, 635/667 nm fluorescence, primary screen (AID 1120).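 Further: probe is a biotin-tagged antibody raised against NOTCH3 rather than NOTCH3 protein; score merges spot fluorescence near 667 nm with spot signal to noise.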 The note with it: higher = more signal.
Experiment [13] can be described thus: probe aNOTCH2 binding on compound microarray – biochemical, small-molecule microarray, 635/667 nm fluorescence, primary screen (AID 1121).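 Further: score merges feature fluorescence read at 667 nm with its signal to noise.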 The conditions noted are these: higher = more signal.
Experiment [14] has as its target Carbonic anhydrase 2 (Homo sapiens) (UniProt P00918). The experiment is described as follows: compounds binding carbonic anhydrase 2 – biochemical, small-molecule microarray, Alexa647-labelled CAII, profiling panel (AID 1122). The conditions noted are these: CAII-A647 binding fluorescence, higher = more signal.
A short description of experiment [15]: COS7 lysate on small-molecule microarray, probe aHis, 635 nm (AID 1123).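 Further: z-score combines 667nm fluorescence intensity with signal-to-noise per printed compound spot.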 The conditions noted are these: COS7 cell lysate, fluorescence, higher = more signal.
The nature of experiment [16]: probe aLAP1 signal on lysate-treated microarray – cell lysate, small-molecule microarray, COS7 lysate, primary screen (AID 1124).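 Further: lysate comes from COS7 cells expressing LAP1 and is applied at 0.3 µg/mL; score merges spot fluorescence near 667 nm with signal-to-noise over triplicate slides.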 The conditions noted are these: probe aLAP1, fluorescence, higher = more signal.
In the next experiment the test system is Sam68 (KHDRBS1). The experiment in a line: compounds binding KHDRBS1 protein – biochemical, small-molecule microarray, 635 nm fluorescence, primary screen (AID 1125).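 Further: score merges 667 nm channel intensity with signal to noise over triplicate slides.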 The note with it: higher = more signal.
Experiment [17] has as its system Chordin-like protein 2 (CHRDL2). The experiment is described as follows: compounds binding chordin-like 2 – biochemical, small-molecule microarray, 635 nm fluorescence, primary screen (AID 1126).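 Further: printed compound slides probed with Chrdl2 protein at 4 µg/mL for 1 h at 4 C; score merges 667 nm emission intensity with signal to noise over three replicate slides.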 The conditions noted are these: fluorescence 635 nm, higher = more signal.
Experiment [18] deals with Concanavalin-A (Canavalia ensiformis) (UniProt P02866). The experiment is described as follows: compounds binding concanavalin A lectin – biochemical, small-molecule microarray, Alexa647 label, 635 nm, artefact control for SMM control protein annotation, primary screen (AID 1127).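 Further: z combines 667 nm emission intensity with signal-to-noise across three replicate slides.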 The conditions noted are these: ConA-A647 binding fluorescence, higher = more signal.
Chain of Concanavalin-A (Canavalia ensiformis) (P02866 whole entry, looked up): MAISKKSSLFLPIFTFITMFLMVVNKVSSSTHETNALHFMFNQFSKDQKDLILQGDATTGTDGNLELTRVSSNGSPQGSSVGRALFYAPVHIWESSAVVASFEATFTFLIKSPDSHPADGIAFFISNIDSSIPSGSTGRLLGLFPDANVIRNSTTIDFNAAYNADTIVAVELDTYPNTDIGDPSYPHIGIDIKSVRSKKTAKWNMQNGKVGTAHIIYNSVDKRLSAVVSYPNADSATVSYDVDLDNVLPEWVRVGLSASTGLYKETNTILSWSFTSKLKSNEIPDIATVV

Chain of Torsin-1A-interacting protein 1 (Homo sapiens) (Q5JTV8 whole entry, looked up): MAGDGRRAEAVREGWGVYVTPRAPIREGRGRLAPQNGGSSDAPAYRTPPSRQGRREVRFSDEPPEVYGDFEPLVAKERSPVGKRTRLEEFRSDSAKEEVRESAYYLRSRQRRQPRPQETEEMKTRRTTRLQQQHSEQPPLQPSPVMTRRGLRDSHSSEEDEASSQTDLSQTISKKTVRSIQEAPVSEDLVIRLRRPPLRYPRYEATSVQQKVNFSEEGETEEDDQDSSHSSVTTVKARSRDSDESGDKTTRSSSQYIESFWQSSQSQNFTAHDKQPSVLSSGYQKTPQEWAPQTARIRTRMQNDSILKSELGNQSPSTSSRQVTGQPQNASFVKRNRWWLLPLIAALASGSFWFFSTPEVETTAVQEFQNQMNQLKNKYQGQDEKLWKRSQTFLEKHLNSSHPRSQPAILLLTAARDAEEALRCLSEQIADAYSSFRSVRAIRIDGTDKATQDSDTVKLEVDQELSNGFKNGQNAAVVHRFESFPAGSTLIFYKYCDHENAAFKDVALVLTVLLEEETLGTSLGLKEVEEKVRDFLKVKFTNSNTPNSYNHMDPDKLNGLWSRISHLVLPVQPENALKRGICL
Chain of Left-right determination factor 2 (Homo sapiens) (O00292 whole entry, looked up): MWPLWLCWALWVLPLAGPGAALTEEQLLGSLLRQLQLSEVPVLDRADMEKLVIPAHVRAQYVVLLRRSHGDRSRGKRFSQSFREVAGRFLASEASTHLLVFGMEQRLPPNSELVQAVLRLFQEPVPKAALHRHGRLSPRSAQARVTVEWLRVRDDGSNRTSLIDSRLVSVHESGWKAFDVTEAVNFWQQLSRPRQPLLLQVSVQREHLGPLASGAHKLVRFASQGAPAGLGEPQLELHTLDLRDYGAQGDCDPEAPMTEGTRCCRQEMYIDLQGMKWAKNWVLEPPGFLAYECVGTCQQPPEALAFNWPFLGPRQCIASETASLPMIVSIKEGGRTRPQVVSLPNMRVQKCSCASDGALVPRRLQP
Chain of Alpha-bungarotoxin (Bungarus multicinctus) (P60615 whole entry, looked up): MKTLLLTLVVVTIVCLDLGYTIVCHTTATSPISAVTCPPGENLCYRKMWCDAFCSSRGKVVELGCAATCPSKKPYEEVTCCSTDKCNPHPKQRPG
Chain of Albumin (Bos taurus) (P02769 whole entry, looked up): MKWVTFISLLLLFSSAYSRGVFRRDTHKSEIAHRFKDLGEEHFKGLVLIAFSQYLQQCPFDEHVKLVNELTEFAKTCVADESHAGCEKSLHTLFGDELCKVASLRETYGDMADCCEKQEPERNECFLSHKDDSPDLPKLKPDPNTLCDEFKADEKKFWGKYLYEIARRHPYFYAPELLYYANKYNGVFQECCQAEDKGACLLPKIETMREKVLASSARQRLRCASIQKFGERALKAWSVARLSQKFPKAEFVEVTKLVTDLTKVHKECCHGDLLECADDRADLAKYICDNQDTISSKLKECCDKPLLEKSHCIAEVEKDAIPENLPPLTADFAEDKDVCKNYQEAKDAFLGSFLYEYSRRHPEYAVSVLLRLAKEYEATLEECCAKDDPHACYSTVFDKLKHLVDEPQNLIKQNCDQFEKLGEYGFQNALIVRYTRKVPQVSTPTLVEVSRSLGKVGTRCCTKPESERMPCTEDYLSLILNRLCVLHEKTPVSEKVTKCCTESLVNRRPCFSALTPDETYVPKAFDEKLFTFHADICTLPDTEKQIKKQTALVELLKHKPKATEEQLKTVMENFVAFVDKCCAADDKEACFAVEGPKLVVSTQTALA

Consider `COCCOC(=O)N1C(=O)[C@@]2(c3cc(C#CCNC(N)=O)ccc31)[C@H](C(N)=O)[C@H]1C(=O)O[C@H](c3ccccc3)[C@H](c3ccccc3)N1[C@@H]2c1ccc(OCCO)cc1`, for which the composite z-score in [1] is 1.29; in experiment [3], 0.582; in [4], 0.701; in experiment [5], 0.257; in experiment [6], -0.1; in experiment [7] it was -0.156. The composite z-score in experiment [8] is 0.271; in experiment [9], 1.03; in experiment [10] it was 0.617; in the experiment with Albumin (Bos taurus), -0.217; in [12], 0.276; in [13] it was -0.0979. Also, the composite z-score in [14] was determined as 0.52; in [15] it was 0.475; in experiment [16], 0.53; with Sam68 (KHDRBS1), 0.815; in [17], 1.03; in experiment [18], 1.09. Further, the z-score in experiment [2] is -1.11. The composite Z-score in experiment [11] was 0.462 (inactive).

Take `Cc1ccccc1C(O)C1C=CC2C(=O)N(Cc3ccccc3)C(=O)C2N1n1cnnc1` (stereo not given): the composite z-score in [1] is 1.29; in experiment [3], -0.305; in experiment [4], 0.0712; in experiment [5] it was -0.535; in experiment [6], 0.0388; in experiment [7], 0.108. Also, the composite z-score was 0.2 in experiment [8]; 0.542 in experiment [9]; 0.611 in [10]; 0.756 in the experiment with Albumin (Bos taurus); 0.159 in experiment [12]; -0.137 in experiment [13]. The composite z-score in experiment [14] was 0.71; in experiment [15], 0.774; in experiment [16] it was -0.0065; in the experiment with Sam68 (KHDRBS1) it was 1.01; in experiment [17], -0.317; in experiment [18] it was 0.71. This molecule also registered a z-score in experiment [2] of -0.364. Moreover, the composite Z-score in experiment [11] is 0.358 (inactive).

Take `COc1ccc(C(=O)Nc2ccc(CN3C(=O)[C@]4(O[C@H](CCn5cc([C@H](O)c6ccccc6)nn5)[C@@H]([Si](C)(C)c5ccc(OC)cc5)[C@@H]4C)c4ccccc43)cc2)cc1`: the composite z-score was 0.237 in [1]; -0.48 in [3]; -0.0217 in [4]; 0.187 in [5]; 0.158 in experiment [6]; -0.453 in experiment [7]. The composite z-score is 0.0771 in [8]; 0.706 in [9]; 1.14 in experiment [10]; 0.109 in the experiment with Albumin (Bos taurus); 0.0026 in [12]; -0.132 in experiment [13]. Besides, the composite z-score in experiment [14] was 0.52; in experiment [15], 0.891; in experiment [16], -0.127; in the experiment on Sam68 (KHDRBS1), 0.619; in experiment [17], -0.313; in experiment [18], -0.0974. For the same molecule, the z-score in [2] was -4.97. Moreover, the composite Z-score in experiment [11] was 0.0958 (inactive).

Regarding `CC(C)CNC(=O)[C@@]1(c2ccc([N+](=O)[O-])cc2)CC(=O)N(C(C)C)[C@@H]1c1ccc(CO)cc1`, the composite z-score is 0.212 in experiment [1]; -1.53 in experiment [3]; -0.505 in experiment [4]; 0.739 in experiment [5]; -0.12 in [6]; -0.0738 in experiment [7]. In addition, the composite z-score in experiment [8] is -0.428; in [9] it was -0.534; in experiment [10], -0.186; with Albumin (Bos taurus), 0.1; in [12], -0.273; in experiment [13], -0.161. The composite z-score in experiment [14] was 0.735; in experiment [15], 1.59; in experiment [16], 0.664; in the experiment with Sam68 (KHDRBS1), 0.3; in experiment [17], -2.39; in [18] it was 0.0801. In experiment [2], this molecule displayed a z-score of -0.687. Also, the composite Z-score in experiment [11] is 1 (inactive).

As to `CC(C)(C)OC(=O)CC[C@]1(C(=O)O)COC(c2ccc(OCCCO)cc2)=N1`, the composite z-score in [1] was 0.191; in [3], -0.225; in experiment [4], 0.155; in [5], 0.568; in experiment [6], 0.105; in experiment [7], 0.0326. The composite z-score in experiment [8] is 0.609; in experiment [9], 0.672; in experiment [10], -0.582; in the experiment with Albumin (Bos taurus), 0.374; in experiment [12], 0.102; in [13] it was -0.0966. The composite z-score in experiment [14] was 0.803; in [15], 1.11; in experiment [16], -0.156; in the experiment with Sam68 (KHDRBS1), -1.05; in experiment [17] it was -1.92; in [18], 0.135. The z-score in [2] is 0.0847. Besides, in experiment [11], the composite Z-score was -0.0004 (inactive).

For `CCCC=C(CCC)[C@@H](NS(=O)(=O)CC)c1ccccc1`, the composite z-score is 1.37 in experiment [1]; -0.0866 in [3]; 1.37 in [4]; 0.855 in [5]; 0.0516 in experiment [6]; 0.949 in experiment [7]. Also, the composite z-score is 1.26 in [8]; 0.806 in experiment [9]; 0.157 in experiment [10]; 0.929 in the experiment with Albumin (Bos taurus); 0.096 in experiment [12]; -0.0194 in experiment [13]. Moreover, the composite z-score in experiment [14] was 0.532; in experiment [15], 1.68; in [16] it was 0.177; in the experiment on Sam68 (KHDRBS1) it was 1.29; in experiment [17], -0.462; in experiment [18], 1.04. Further, in [2], the z-score is -2.68. Besides, the composite Z-score in [11] was -0.112 (inactive).
